Source: PubChem (National Center for Advancing Translational Sciences (NCATS))
MARV entry inh – Marburg virus entry inhibition; Potency, µM (doses to about 37.8 µM), actives largely listed as inhibitors; actives 1.8% (n = 300,000); Marburg virus pseudotyped entry inhibition, cell reporter; calls by dose curve; tested in HEK293 cells
Lassa entry inh – blocks Lassa virus binding to or entry into cells; AID 540256; Potency, µM (series often up to 37.9 µM), usual class: inhibitors; actives 1.2% (n = 300,000); Lassa virus pseudotype entry inhibition, cell reporter; calls by dose curve; tested in HEK293 cells; further: nearly all actives have a fitted effect of over 50% in size
FMDV antiviral – antivirals against foot and mouth disease virus | FMDV antiviral cell-based qHTS | Potency, µM (titrated, usually from 57.9 µM), actives largely listed as inhibitors | actives 1.2% (n = 410,000); calls by dose curve; tested in HEK293T cells; further: read-out not given here; nearly all actives have a fitted effect of over 45% in size
HCMV inh – inhibitors of human cytomegalovirus. HFF cells, HCMV-luciferase reporter, 72 h; stronger effect = lower value. activity change, negative = inhibition, % at 57.5 µM. actives 4.5% (n = 410,000); in the data active means activity change below about -60%; inconclusive means no clear call, values can overlap the other calls; inactive means above about -39%
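Luciferase read-out from HCMV-luciferase-infected HFFs (MOI 1 PFU/cell) 72 h post infection at 37C; compounds added after 16 h cell attachment; activity normalized between buffer-only basal and Salinomycin (10uM) inhibitor controls.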
Of the large screens only hits and unclear results are named; the others gave an inactive call; ! = a repeat was not active. Sampled rows, rich in hits. Any-hit rate of the full collection: about 6.2%.

CCCCCCCCn1c(=O)c(C(=O)OC)c(N)c2ccccc21	MARV entry inh inconclusive, Lassa entry inh inconclusive, FMDV antiviral inconclusive, HCMV inh -64
O=[N+]([O-])c1cc([N+](=O)[O-])c(Oc2cncc(Cl)c2)cc1NN1CCCCC1	HCMV inh inconclusive (no result: MARV entry inh, Lassa entry inh)
CCCS(=O)(=O)c1ncc(Cl)c(C(=O)Nc2c(C(=O)Nc3ccccc3)oc3ccccc23)n1	Lassa entry inh inconclusive, FMDV antiviral inconclusive
COc1cc(C2C(C#N)=C(N)Oc3cc4c(cc32)OCO4)cc(OC)c1OC (stereo unspecified)	MARV entry inh inconclusive, Lassa entry inh inconclusive, HCMV inh -86
CN[C@H]1CC[C@@H](c2ccc(Cl)c(Cl)c2)c2ccccc21	none (no result: MARV entry inh, Lassa entry inh, HCMV inh)
COc1ccc(NC(=S)N(Cc2ccc(C)cc2)Cc2ccccn2)cc1	none
CCOc1ccc(N2C(=O)C(=O)/C(=C(/O)c3ccccc3)C2c2ccccc2[N+](=O)[O-])cc1 (stereo unspecified)	MARV entry inh inconclusive, HCMV inh -73
CCOP(=O)(OCC)C1(C(=O)O)CCCC1	none
O=S(=O)(Nc1ccc(Cl)cn1)c1ccc(F)cc1	none
CCN1CCN(S(=O)(=O)c2ccc(Cl)c(C(=O)Oc3ccc(CC(=O)OC)cc3)c2)CC1	MARV entry inh inconclusive
COc1cccc(C(=O)C(C#N)=C(SC)SC)c1	FMDV antiviral 28µM (no result: MARV entry inh, Lassa entry inh)
O=C(NC1CCN(C(=O)NC2CCCCC2)CC1)c1ccco1	MARV entry inh inconclusive, HCMV inh -107
CC(C)c1c(C(=O)NCc2cccnc2)cnn1-c1nccc(-c2ccccc2F)n1	none (no result: MARV entry inh, Lassa entry inh, HCMV inh)
COc1cc2cc(CNc3ccc(C)cc3)c(=O)n(CC(=O)Nc3ccc(C(C)C)cc3)c2cc1OC	HCMV inh -105 (no result: MARV entry inh)
CCOC(=O)c1cccc(NC2c3ccccc3C(=O)N2Cc2ccco2)c1 (stereo unspecified)	FMDV antiviral 13µM (no result: MARV entry inh, Lassa entry inh)
Cc1ccccc1CNC(=O)c1ccccc1C(=O)O	none
Cc1ccc(S(=O)(=O)N2CCN(C(=O)CN3C(=O)NC4(CCCCC4)C3=O)CC2)c(C)c1	none
C=CCSc1nc2ccccc2n1C(=O)/C=C/c1ccc(OC)c(OC)c1	MARV entry inh inconclusive, Lassa entry inh 8.2µM, FMDV antiviral inconclusive, HCMV inh -103
O=C1NC(=O)/C(=C/c2cccc(O)c2)N1	none (no result: MARV entry inh, Lassa entry inh)
Cc1ccc(Nc2cc(C)nc3nc(C)nn23)c(C)c1	FMDV antiviral 0.708µM
CCOC(=O)c1cnc(Nc2nc3ccccc3o2)nc1CSC(=S)N(CC)CC	Lassa entry inh inconclusive, HCMV inh -64
COc1ccc(Cl)cc1NC(=O)C(OC)c1ccccc1 (stereo unspecified)	MARV entry inh inconclusive
COc1ccc(NC(=O)CSc2nnc3ccc(-c4cccnc4)nn23)cc1	HCMV inh inconclusive
CC(O)(CS(=O)(=O)Cc1ccc(Cl)cc1)C(=O)Nc1cccc(C(F)(F)F)c1 (stereo unspecified)	HCMV inh -103
CC(=O)c1cccc(NC(=O)C2CCCN(S(=O)(=O)c3ccc(F)cc3)C2)c1 (stereo unspecified)	FMDV antiviral inconclusive
CCCc1[nH]nc2c1C(c1ccccc1OCC)C(C#N)=C(N)O2 (stereo unspecified)	none
COc1cccc(C2C(C(=O)Nc3cccnc3)=C(C)Nc3nnnn32)c1OC (stereo unspecified)	MARV entry inh inconclusive, HCMV inh -69.2
O=[N+]([O-])C1C(c2ccccc2)C12c1ccccc1-c1ccccc12 (stereo unspecified)	FMDV antiviral 14µM (no result: MARV entry inh, Lassa entry inh, HCMV inh)
CC(C)NC(=O)C1CCN(C2CCN(C(=O)Cc3ccc4c(c3)OCO4)CC2)CC1	none
CC(C)CNC(=O)C1(C)CCCN1C(=O)c1c(Cl)cccc1Cl (stereo unspecified)	none (no result: MARV entry inh, Lassa entry inh)
CCc1nn(Cc2cc(C)ccc2C)c(=O)c2cc3cc(C)ccc3n12	none (no result: Lassa entry inh)
COc1cccc(OC)c1C(=O)Nc1nc2c(s1)CCc1ccccc1-2	none (no result: MARV entry inh)
CCc1ccc(C(O)(CC)C(CN2CCOCC2)c2ccccc2)cc1 (stereo unspecified)	MARV entry inh inconclusive, FMDV antiviral inconclusive, HCMV inh -63
CSc1cccc(NS(=O)(=O)c2ccc(F)cc2)c1	none
CC(Sc1ncnc2c1cnn2-c1ccccc1)C(=O)NCC1CCCO1 (stereo unspecified)	none (no result: MARV entry inh, Lassa entry inh)
Cc1cccc(C(=O)Nc2ccccc2SCC2CSc3nc4ccccc4c(=O)n32)c1 (stereo unspecified)	MARV entry inh 0.89µM, Lassa entry inh 6.3µM, HCMV inh -75
Cc1nn(-c2ccccc2)c(Cl)c1C(=O)Nc1nnc(C2CCCCC2)s1	MARV entry inh inconclusive, Lassa entry inh inconclusive
O=C(Nc1cccc(C(F)(F)F)c1)c1cccnn1	none
O=[N+]([O-])c1ccc(Sc2ccccn2)nc1	none
CC[C@]1(O)CC(O[C@@H]2CC(N(C)C)C(O)C(C)O2)c2c(cc3c(c2O)C(=O)c2c(O)cccc2C3=O)C1C(=O)OC (stereo partly specified)	none (no result: MARV entry inh, Lassa entry inh, HCMV inh)
Nc1ccc(-c2cc3ccccc3oc2=O)cc1	MARV entry inh inconclusive, Lassa entry inh 0.71µM, FMDV antiviral 1.1µM, HCMV inh inconclusive
CC(C)Cn1c(N)c(C(=O)COC(=O)c2ccccc2Cl)c(=O)n(C)c1=O	FMDV antiviral inconclusive (no result: MARV entry inh, Lassa entry inh)
C=CCN(c1ccccc1)S(=O)(=O)c1cccc(C(=O)NC2CCN(Cc3ccccc3)CC2)c1	MARV entry inh inconclusive, Lassa entry inh inconclusive, FMDV antiviral inconclusive, HCMV inh -64.6
ClCCn1cnc2c(SCc3ccccc3Cl)ncnc21	MARV entry inh inconclusive, Lassa entry inh inconclusive, HCMV inh -76
CN(C)Cc1csc(NC(=O)Nc2ccccc2Oc2ccccc2)n1	HCMV inh -75 (no result: MARV entry inh, Lassa entry inh)
CN(CC(=O)Nc1ccc(Cl)c(C(F)(F)F)c1)C(=O)C1CC(=O)N(Cc2ccco2)C1 (stereo unspecified)	HCMV inh -90
Cc1ccc(C)c(N2CCN(c3ncnc4c3cnn4-c3ccccc3)CC2)c1	FMDV antiviral inconclusive (no result: Lassa entry inh)
COc1ccc(-c2ccc(C(=O)NCc3ccc(N4CCN(C)CC4)cc3)c3occc23)c(C)c1	none (no result: MARV entry inh, Lassa entry inh)
COc1ccc(C2CC(c3ccccc3)=NN2C(=O)COC(=O)/C=C/c2ccc(O)c(OC)c2)cc1 (stereo unspecified)	none (no result: MARV entry inh, Lassa entry inh)
Cc1cccn2c(=O)c(C=NCCO)c(NCc3ccco3)nc12	none
CNS(=O)(=O)c1cc(-c2nn3c(C)nnc3c3ccccc23)ccc1C	HCMV inh -62 (no result: MARV entry inh)
CCN(CC(=O)Nc1c(F)cccc1F)C(=O)CSCC(=O)Nc1ccc(OC)cc1	HCMV inh inconclusive
O=C(NNc1nc(-c2ccccc2)cs1)c1ccc(F)cc1	HCMV inh -80
Cc1c(Cl)cccc1NC(=O)Cn1cc(C(=O)C2CCCCC2)c2ccccc21	MARV entry inh inconclusive, Lassa entry inh inconclusive, FMDV antiviral inconclusive, HCMV inh -70
Cc1cc(C(=O)NC2CCCc3c2cnn3-c2ccc(C(C)(C)C)cc2)nn1C (stereo unspecified)	MARV entry inh inconclusive, Lassa entry inh inconclusive, FMDV antiviral inconclusive, HCMV inh -78
Cc1ccc(S(=O)(=O)N2CCN(c3ncnc4scc(-c5ccccc5)c34)CC2)cc1	MARV entry inh inconclusive, Lassa entry inh 11.2µM
Cc1ccc(C(=O)NCC(c2ccc(Cl)cc2)N2CCCCC2)cc1 (stereo unspecified)	MARV entry inh inconclusive
c1ccc(N2[C@@H]3CC[C@H]2c2ccncc2C3)cc1	none (no result: MARV entry inh, Lassa entry inh)
CCc1nc(N)c(C#N)c(-c2cccnc2)c1C	none
CC1Cc2ccccc2N1C(=O)CSc1nnc2n1C(C)(C)Cc1ccccc1-2 (stereo unspecified)	FMDV antiviral inconclusive, HCMV inh inconclusive
CN(C)Cc1c(C(=O)N/N=C/c2cccc(OCc3c(F)cccc3Cl)c2)nnn1-c1nonc1N	FMDV antiviral inconclusive, HCMV inh -86 (no result: MARV entry inh, Lassa entry inh)
CCCNC(=O)C1(C)CCN(CCS(=O)(=O)c2ccc(C)cc2)C1 (stereo unspecified)	none (no result: MARV entry inh, Lassa entry inh)
